Bioassay records deposited in PubChem BioAssay by National Center for Advancing Translational Sciences (NCATS).
Sampled rows, rich in hits. Any-hit rate of the full collection: about 21%.
NS1 function inh: blocks influenza NS1 protein function; Potency, µM (series often up to 46.1 µM), inactives show top-dose activity, positive = more growth; 0.4% of 270,000 active; note: potency is the fitted concentration of half-maximal effect; actives are rising curves; nearly all actives have a fitted effect of over 50% in size
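A cell-based growth assay was used: compounds that relieve NS1-induced slow growth of budding yeast raise OD600. Assay medium was yeast nitrogen base with ammonium sulphate and -URA supplement, pH 6.0, with 2% galactose.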
Shiga toxin inh: Shiga toxin inhibition; 9.2% of 290,000 active; inhibition, % at 38.7 µM; Vero cells, Shiga toxin protein synthesis inhibition reporter; in the data active = inhibition mostly above about 28%, no sharp cut-off; inactive = mostly below about 43%; note: 0% is about no effect
Pf growth 96h: P. falciparum growth inhibition at 96 hour, primary screen for plastid delayed-death inhibitors. P. falciparum luciferase reporter growth, 96 h. Potency, µM (doses to about 28.7 µM), for inactives: at the highest dose activity change, negative = inhibition, usual class: inhibitors. 6.9% of 320,000 active; active = well fitted inhibition curve with a large enough effect; inconclusive = small, poorly fitted or top-dose-only effect, or another doubt; inactive = no such curve, though single readings can be large or run the other way; note: potency is the fitted concentration of half-maximal effect; % is set by controls: 0 for no effect and ±100 for the full control effect
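Parasite growth measured via integrated firefly luciferase reporter in P. falciparum. Infected erythrocytes at 2% hematocrit, 0.05% parasitemia final were treated 96 hours at 37 C under 5% CO2, and luminescence was read.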
CHX counter: affects cycloheximide protein synthesis inhibition readout, counter-screen; cell reporter, cycloheximide protein synthesis inhibition counterscreen; max response, %; 12% of 300,000 active; AID 2314; in the data active = max response mostly above about 13%, no sharp cut-off; inactive = mostly below about 14%; note: read at 38.3 µM for the half of the compounds with a filed dose; 0% is about no effect
Pf growth 48h: P. falciparum growth inhibition at 48 hours (one generation) | P. falciparum luciferase growth in erythrocytes, 48 h | Potency, µM (top dose mostly 28.7 µM), for inactives: top-dose activity change, negative = inhibition, hits mostly inhibitors | 5.9% of 310,000 active; active = well fitted inhibition curve with a large enough effect; inconclusive = small, poorly fitted or top-dose-only effect, or another doubt; inactive = no such curve, though single readings can be large or run the other way; note: potency is the fitted concentration of half-maximal effect; % is set by controls: 0 for no effect and ±100 for the full control effect
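Read-out is firefly luciferase luminescence from an integrated reporter in P. falciparum, so falling signal marks reduced parasite growth. Infected erythrocytes were at 2% hematocrit and 0.1% parasitemia (final) in Albumax-supplemented RPMI 1640.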
SARS PLP yeast: blocks SARS-CoV papain-like protease in a yeast assay; S. cerevisiae expressing SARS-CoV PLpro, growth rescue; Potency, µM (doses to about 32.9 µM), for the others: top-dose activity, positive = growth rescue, usual class: activators; 0.19% of 330,000 active; AID 485353; note: potency is the fitted concentration of half-maximal effect; 0% is about no effect; nearly all actives have a fitted effect of over 55% in size
Active calls of the source: *; i = inactive; ? = inconclusive; . = no result given; [ ] = remark or other dose. Unless noted, calls come from the whole dose curve.

SMILES | NS1 function inh | Shiga toxin inh | Pf growth 96h | CHX counter | Pf growth 48h | SARS PLP yeast
O=C(NC1(C(F)(F)F)NC(=O)N(Cc2ccccc2)C1=O)c1cccnc1 (stereo not given) | 1% | -23 | 2.9µM* | -5 | . | -5%
CC(C)C(=O)Nc1cccc(C(=O)Nc2nnc(C(C)C)s2)c1 | 9% | 92* | -29% | 42* | 356% | 9%
O=C(O)c1ccc(-n2cc(C(=O)c3ccccc3O)cn2)cc1 | -1% | 30 | 86% | 29* | 92% | 1%
CCCCNC(=O)NNc1nc(Cl)cc(C)c1C#N | . | -3 | 5% | -2 | ? | -1%
O=C(NCc1ccccc1Cl)C1CCC(=O)N(CCCN2CCCC2=O)C1 (stereo not given) | 1% | -12 | -22% | -2 | 5% | -1%
Cc1ccc(NCc2ccco2)cc1C | 0% | 70* | ? | 27* | 18% | 0%
CC(C)(C)S(=O)(=O)c1cnc2c(-c3ccc(Cl)cc3)cnn2c1N | 6% | -6 | 68% | -4 | 28% | -2%
CC1=C([N+](=O)[O-])C(c2ccccc2C(F)(F)F)NC(=O)N1C (stereo not given) | 1% | 13 | -2% | -3 | 16% | 1%
FC(F)(F)c1ccccc1C1C2=C(Nc3ncnn31)c1ccccc1CCC2 (stereo not given) | 8% | -21 | . | 0 | ? | -3%
CC(C)n1c(/N=C/c2c[nH]c3ccccc23)nc2ccccc21 | -4% | 45 | -6% | 20* | -29% | -3%
COc1ccc(-c2ccc(C)cc2)cc1C1C2C=CCC(C)C2C(=O)N1Cc1ccccc1 (stereo not given) | . | -3 | . | -5 | . | .
CCOC(=O)C1CCCN(C(=O)COC(=O)C2=COCCO2)C1 (stereo not given) | -1% | -6 | 42% | -3 | 13% | 0%
Fc1cccc(CN2CCN(Cc3nc(CCc4ccccc4)no3)CC2)c1 | -4% | -5 | 10µM* | -2 | 35% | 0%
COc1ccccc1-c1ccc(SCc2ccc(F)cc2)nn1 | . | 65* | 84% | 39* | 39% | -2%
C/C(=N\NC(=O)c1cc2ccccc2cc1O)c1ccccn1 | -14% | 27 | 10% | 25* | 3.7µM* | 1%
Cc1cccc(OCC(=O)N2CCN(C(=O)Cc3ccccc3)CC2)c1 | -19% | -8 | 28% | 1 | 11% | -1%
Cc1ccc(NC(=O)c2ccccc2C(=O)O)cc1C | -5% | . | . | . | . | .
O=C(Nc1cccc(OC(=O)c2ccco2)c1)c1ccco1 | -19% | 42 | . | 15 | 20% | 0%
CCOc1ccc(N2Cc3ccccc3C2)cc1 | -9% | 116 | 7.4µM* | 39* | ? | -1%
Cc1ccc(C(=O)N(C)CC(=O)Nc2ccc(F)c(F)c2F)o1 | . | 15 | -11% | 6 | -12% | -1%
CCCC[C@]12Cc3c(ccc4ccccc34)C(O1)C1=C(O2)C(=O)c2ccccc2C1=O | ? | i | 36%[5.75 µM] | 7 | 1.5µM* | -5%[6.58 µM]
CCOC(=O)C1CCCN(S(=O)(=O)CCNC(=O)c2ccc3c(c2)OCO3)C1 (stereo not given) | . | . | -23% | . | ? | -5%
Cc1cccc(NC(=O)/C(C#N)=C/c2ccc[nH]2)c1C | 4% | 21 | 33% | 24* | ? | 10%
c1cnc2ccc3ncccc3c2c1 | -2% | 35 | -11% | 14 | -27% | -1%
CC(C)(C)n1nc(-c2ccc(F)cc2)c2c(N)ncnc21 | 15% | -9 | 15µM* | -4 | 12µM* | -26%
SMILES | NS1 function inh | Shiga toxin inh | Pf growth 96h | CHX counter | Pf growth 48h | SARS PLP yeast
COC(=O)/C=C1/S/C(=N/N=C/c2ccco2)NC1=O | -35% | -15 | ? | -2 | ? | -3%
O=c1c2ccccc2nc(/C=C/c2ccccc2)n1CCc1ccccc1 | 1% | -9 | 4.7µM* | -6 | ? | -5%
COc1cc(NC(=O)NC2Cc3ccccc3C2)cc(OC)c1 | -4% | 53* | ? | 20* | ? | -2%
CCOc1ccccc1NC(=O)N1CCCc2ccccc21 | -10% | 33 | 145% | 12 | 2% | 4%
FC(F)(F)c1cccc(NC(=S)NCc2ccccc2)c1 | -116% | -8 | 3.3µM* | -2 | ? | 4%
CN(Cc1cccs1)C(=O)c1ccc(S(=O)(=O)NCc2ccco2)cc1 | -9% | 26 | ? | 27* | -2% | 0%
COc1cccc(/C(C)=N/NC(=O)c2ccc(N(C)C)cc2)c1 | 24% | 69* | 44% | 33* | 27% | -2%
CCc1cc(-c2n[nH]c(C)c2-c2nc3ccccc3n2C)c(O)c(CN2CCN(C)CC2)c1O | -8% | -6 | -25% | -2 | 12µM* | 22%
Cn1cc([N+](=O)[O-])c(C(=O)N(Cc2ccccc2)Cc2ccccc2)n1 | -4% | -6 | 13% | -3 | 0% | -4%
O=[N+]([O-])c1cccc(S(=O)(=O)Nc2cccc(-c3ccc(N4CCOCC4)nn3)c2)c1 | . | . | ? | . | ? | 2%
CCCCCCSc1ccc([C@H]2N[C@@](CC(C)C)(C(=O)OC)[C@H]3C(=O)N(C)C(=O)[C@@H]23)cc1OC | . | . | 4.7µM* | . | 6.6µM* | -4%
O=[N+]([O-])c1ccc(-c2nc(-c3ccc(F)cc3)c(-c3ccncc3)[nH]2)cc1 | ? | -6 | . | 9 | . | .
Fc1cccc(Cl)c1CSc1nnc(CNc2ccccc2)o1 | -37% | 20 | 60% | 17* | 29% | 0%
CCc1ccc(S(=O)(=O)NCc2csc(C)n2)cc1 | 3% | -7 | 0% | 7 | -8% | 2%
O=C(NCc1ccc2c(c1)OCO2)C1CCN(c2ccc(S(=O)(=O)N3CCCC3)cc2)CC1 | 12% | -10 | 68% | -1 | 10µM* | -8%
O=C(C1=COCCO1)N1CCN(S(=O)(=O)c2cccc(Cl)c2Cl)CC1 | -2% | -17 | 15µM* | -3 | ? | -3%
Cc1ccc(/C=C(\C#N)C(=O)Nc2ccccn2)o1 | -12% | 58 | 46% | 28* | 5% | -3%
O=C(NC(=S)Nc1ccc(Cl)cn1)C(c1ccccc1)c1ccccc1 | -7% | 7 | 0% | 6 | ? | -1%
CCc1cc(C(=O)N/N=C/c2ccc(O)cc2O)c2ccccc2n1 | 4% | -13 | -8% | 2 | ? | .
O=C(CSc1n[nH]c(-c2cccs2)n1)N1CCN(S(=O)(=O)c2ccc3ccccc3c2)CC1 | 15% | -12 | 5.9µM* | -1 | . | 0%
Nc1c(-c2ccc(Cl)cc2)nnn1-c1ccccc1 | -10% | 98* | 8% | 45* | 107% | -12%
